# Screening data (PubChem)
# Tg IFNy HTS – inhibitors of Toxoplasma gondii growth with IFN-gamma; Toxoplasma gondii growth in IFN-gamma-treated host cells; hits give low values; activity change, negative = inhibition, % (test concentration not listed); actives 3.8% (n = 69,000); AID 1259416; in the data active means activity change below about -70%, passing the limit was not always enough;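 further: host cells are HeLa cells infected with Toxoplasma gondii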
# Hits are given with their value; n = inactive; ! = a repeat was not active. Shown is part of a subset that was picked to be rich in hits.
SMILES,Tg IFNy HTS
CCN1C(=O)N(CCc2ccccc2)C2(CCN(Cc3cccn3-c3ccc(Cl)cn3)CC2)C1=O,n
C[C@@H]1CCCCO[C@@H](CN(C)Cc2ccc(Cl)c(Cl)c2)[C@H](C)CN([C@H](C)CO)C(=O)c2cc(NS(=O)(=O)c3cccs3)ccc2O1,n
O=C(NCc1nc(-c2ccncc2)n[nH]1)Nc1ccccc1C(F)(F)F,n
Cc1nc(N2CCCC2)nc2c1CCN(c1ncccn1)CC2,n
COc1ccc(S(=O)(=O)Nc2ccc3c(c2)C(=O)N([C@H](C)CO)C[C@H](C)[C@H](CN(C)S(=O)(=O)c2ccc(Cl)cc2)OCCCC[C@@H](C)O3)cc1,n
O=C(COc1ccccc1)N1CCC2(CC1)Nc1cc(F)ccc1-n1cccc12,n
Cc1ccc(NC(=O)CC(=O)NCCS(=O)(=O)N2CCCC2)c(C)c1,n
C[C@@H](NC(=O)C[C@H]1CC[C@H]2[C@@H](COC[C@H](O)CN2C(=O)Nc2cccc(Cl)c2)O1)c1ccccc1,n
Cc1ccc(NC(=O)Cn2ncc3c(N4CCN(c5ccccn5)CC4)ncnc32)cc1C,n
Cc1cccc(C(=O)N2CCc3c([nH]c4ccccc34)C2c2ccc(F)cc2)c1 (stereo unspecified),n
CCN1c2cc(C)ccc2-n2cccc2C12CCN(C(=O)Nc1cc(OC)ccc1OC)CC2,-110.7
Cc1ccc(CNc2nc(-c3nnc(-c4ccccc4)o3)nc3ccccc23)o1,n
Cc1cc(CC(C)CC(C)(C)C)n(O)c(=O)c1 (stereo unspecified),n
Cc1noc(C)c1NC(=O)Nc1ccc2c(c1)C(=O)N([C@H](C)CO)C[C@H](C)[C@@H](CN(C)S(=O)(=O)c1cccs1)OCCCC[C@@H](C)O2,n
O=C(Nc1ccccc1Cl)c1nc(Nc2ccccc2)c2ccccc2n1,n
CN(Cc1cnc2ccccc2c1)C(=O)CCCS(N)(=O)=O,n
Cc1ccc(C)n1-c1c(C(=O)NCCc2c[nH]c3ccccc23)sc2ncccc12,n
N#Cc1c(NC(=O)C2CC(=O)OC23CCCCC3)sc2c1CCCCC2 (stereo unspecified),-91
Cc1ccccc1CNC(=O)c1nc(N2CCOCC2)c2ccccc2n1,n
Cc1cccc(Cn2c(CN3CCC(C(=O)NCCCN4CCCC4=O)CC3)cc3ccccc32)c1,n
Cc1cccc(OCCCN(C)C(=O)CN)c1C,n
CN(C)C(=O)C[C@@H]1C=C[C@H](NC(=O)c2ccc(F)cc2)[C@H](CO)O1,n
Cn1nc(-c2ccccc2)cc1NC(=O)Cn1cnc(Cl)c1Cl,n
COc1ccc(-c2[nH]ncc2CNC(=O)c2ccc(N3CCOCC3)cc2)cc1,n
Fc1ccc(CN2CCO[C@H]3[C@H]2CC[C@H]3OCCCn2cccn2)cc1,-94
SMILES,Tg IFNy HTS
CN(Cc1ccccc1)Cc1cc(C(=O)N2CCN(C)C(=O)C2)no1,n
Cc1nc2[nH]nc(C)n2c(=O)c1CC(=O)Nc1ncc(Cc2ccccc2F)s1,n
c1ccc2c(c1)nc1c2ccc2[nH]onc21,n
O=C(c1ccoc1)N1C[C@H]2CC[C@@]3(N=C(c4ccccc4)NC3=O)[C@H]2C1,n
C/C=C/c1ccc([C@@H]2[C@H](CO)N(C(C)=O)[C@H]2CNC(=O)c2ccccc2)cc1,n
Cc1ccc(CCNC(=O)c2cc3cc(S(=O)(=O)N(C)C)ccc3n2Cc2ccncc2)cc1,n
COc1cccc(-c2nn(-c3ccccc3)cc2CN2CCC(CN3CCOCC3)CC2)c1,n
CN(C)S(=O)(=O)CCNC(=O)C(=O)N1CCc2ccccc21,n
CCc1csc(CNC2CCN(CC(C)C)CC2)n1,n
CSc1ccc(CNC(=O)c2c(C)noc2C)s1,n
CN(C)CCN(CC1=COCCO1)Cc1ccncc1,n
CCN(C(=O)c1cc2cccnc2n(Cc2ccc(F)cc2)c1=O)C1CCCCC1,n
FC(F)(F)c1ccc2c(c1)Nc1ccccc1S2,n
O=C(CCc1ccccc1)Nc1ccc(Cl)cn1,n
COc1ccc(-n2c(=O)c(C(=O)NCc3ccc(Cl)cc3)c(O)c3cccnc32)cc1,n
CN(C)CCNC(=O)C1CC2(CCN(c3cnccn3)CC2)c2ccccc21 (stereo unspecified),n
Cc1nc(-c2cccc(F)c2)sc1CCNS(=O)(=O)c1cccc(F)c1,n
CC1(C)CC(=O)c2c(C(F)(F)F)nn(-c3ccc(C(N)=O)c(NC4CCC(O)CC4)c3)c2C1 (stereo unspecified),-77
N=C1SC(c2ccccc2)C(=O)N1c1nc2ccccc2s1 (stereo unspecified),-82
Cn1ncc(Cl)c1-c1cc(C(=O)N[C@H](CN)Cc2ccc(F)c(F)c2)oc1Cl,-81
COc1cc(OC)c(/C=C/S(=O)(=O)Cc2ccc(OC)c(NCC(=O)O)c2)c(OC)c1,n
O=C(Cc1cccs1)N1CCc2c([nH]c3ccccc23)C1c1ccc(Cl)cc1 (stereo unspecified),-118
CNc1nc(C2CCCN2)nc2c1CN(C(=O)CCc1nc3ccccc3s1)CC2 (stereo unspecified),n
CCN(CC)c1ncnc2c1cnn2CC(=O)NCc1ccc(F)cc1,-94
Cn1cc(C(CNC(=O)Nc2ccc(Br)cc2F)c2cccnc2)c2ccccc21 (stereo unspecified),n
SMILES,Tg IFNy HTS
COc1ccc(OS(=O)(=O)c2sc3ccc(Cl)cc3c2C)cc1,-104
c1cc2c(cc1-c1csc(-c3ccc4c(c3)OCCO4)n1)OCCO2,n
c1cc(Cn2ccnc2C2CCCC2)c2cc[nH]c2c1,n
CNc1nnc(C(F)(F)C(F)(F)C(F)(F)F)s1,n
Cc1nn(Cc2nnc(SCc3c(F)cccc3Cl)n2C)c(C)c1Br,n
CCn1nc(CNC(=O)c2cccc(C3CCNC3)c2)c2ccccc21 (stereo unspecified),-85.6
CCCn1cc(CCNC(=O)c2cc3ccccc3[nH]2)c2cccnc21,-83
CC(=O)Nc1ccc(Cl)c(C(=O)NCC2CCCN(C)C2)c1 (stereo unspecified),n
C#CCOC(=O)NC(=O)c1ccc(C(F)(F)F)cc1,n
Cc1cc(-c2ccc(-c3ccn[nH]3)cc2)cnc1-n1cnnc1,-77.2
COc1ccc(-c2nc(C)c(CCNS(=O)(=O)c3ccc4ccccc4c3)s2)cc1,n
COc1c2ccoc2cc2oc(=O)ccc12,-87.4!
CCOC(=O)Cn1nc(C)c(Br)c1C,n
Cc1nc2nc(CC(=O)Nc3nc4c(s3)CCCCCC4)[nH]n2c(=O)c1C,n
COC(=O)c1c(NCC(C)O)c2cc(F)ccc2[nH]c1=O (stereo unspecified),n
CCc1nc(C)sc1C(=O)N1C[C@@H]2C3CCC(CC3)[C@@H]2C1,n
CCCCCCCc1ccc(C(=O)NC(=S)Nc2cc(C)on2)cc1,-91.9
Clc1ccc(-n2ncc3c(NCc4cccc(Cl)c4)ncnc32)cc1,n
Cc1ccc(CN2C[C@@H]3c4nc(N5CCCC(C)C5)ncc4CS(=O)(=O)[C@H]3C2)cc1 (stereo partly specified),n
Cc1ccc(NC(=O)CN2C(=O)CCc3cc(S(=O)(=O)N4CCC(C)CC4)ccc32)cc1Cl,-103
CC(C)Oc1ccc(-c2cnc3c(-c4ccnc5ccccc45)cnn3c2)cc1,-75.7
OC[C@H]1[C@H](c2ccccc2)C2(CN(Cc3ccccc3F)C2)N1Cc1ccccc1F,n
CC(C)N1CCC(N2CCc3c(c(C(=O)N4CCOCC4)nn3CCc3ccccc3)C2)CC1,n
Cc1cc(C)n(C)c(=O)c1C(=O)NCc1cn2c(n1)SCC2,n
CCN1c2cc(C)ccc2-n2cccc2C12CCN(S(=O)(=O)c1ccc(C)cc1)CC2,-86
COc1cccc(S(=O)(=O)Nc2ccc3c(c2)C(=O)N(C)C[C@@H](OC)[C@@H](C)CN(Cc2ccccc2F)[C@H](C)CO3)c1,n
